Most compounds without a hit are left out; they make up all but 7.2% or so of the library.
HEK cytotox: kills HEK 293 cells. HEK 293 viability, ATP luminescence (CellTiter-Glo), 48-72 h. Potency, µM (series often up to 115 µM), most hits filed as inhibitors. 94,000 compounds, 6.6% hits. AID 1345083; further: nearly all actives have a fitted effect of over 60% in size
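Viability of HEK 293 cells, plated at 250 cells/well, was judged by cellular ATP after compound treatment for 48 or 72 hr. Luminescence was imaged 10 min after CellTiter-Glo addition at room temperature.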
Luciferase inh: inhibitors of firefly (Photinus pyralis) luciferase | purified P. pyralis luciferase, luminescence, biochemical | Potency, µM (top dose mostly 115 µM), actives largely listed as inhibitors | 76,000 compounds, 2.5% hits | P08659; further: nearly all actives have a fitted effect of over 65% in size
Target sequence (P08659 whole entry, looked up): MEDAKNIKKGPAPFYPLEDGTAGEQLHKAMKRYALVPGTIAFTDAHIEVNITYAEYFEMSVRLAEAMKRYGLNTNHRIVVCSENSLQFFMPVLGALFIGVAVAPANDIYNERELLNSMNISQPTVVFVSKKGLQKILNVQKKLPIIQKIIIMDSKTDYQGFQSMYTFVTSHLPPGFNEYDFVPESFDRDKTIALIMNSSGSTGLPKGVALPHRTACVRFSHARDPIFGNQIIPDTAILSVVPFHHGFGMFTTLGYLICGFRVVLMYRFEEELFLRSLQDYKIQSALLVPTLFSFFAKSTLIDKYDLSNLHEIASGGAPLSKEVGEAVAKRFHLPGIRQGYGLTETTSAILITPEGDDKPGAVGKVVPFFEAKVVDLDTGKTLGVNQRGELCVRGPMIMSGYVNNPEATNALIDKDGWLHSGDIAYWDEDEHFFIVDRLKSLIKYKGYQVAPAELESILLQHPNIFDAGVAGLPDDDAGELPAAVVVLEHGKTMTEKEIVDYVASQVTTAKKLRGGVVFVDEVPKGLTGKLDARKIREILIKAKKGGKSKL
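Inhibitors were tested against purified firefly luciferase in a biochemical, low-substrate format (both substrates at 10uM) and luminescence measured with a CCD imager.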
NIH3T3 tox: NIH 3T3 cell cytotoxicity | NIH 3T3 viability, CellTiter-Glo ATP luminescence, 48-72 h | Potency, µM (highest dose often 96.7 µM), usual class: inhibitors | 94,000 compounds, 4.3% hits; further: nearly all actives have a fitted effect of over 55% in size
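Viability of NIH 3T3 cells after 48 or 72 hr compound treatment at 37 °C was assessed by CellTiter-Glo, with luminescence imaged following a 10 min room-temperature step.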
HEK293 viab: cell viability loss counter-screen; HEK-293-SNCA-luc viability, GF-AFC fluorescence, 24 h; Potency, µM (top dose mostly 57.1 µM), most hits filed as cytotoxic; 150,000 compounds, 0.12% hits; AID 1671193; further: nearly all actives have a fitted effect of over 30% in size
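Cytotoxicity counterscreen: after 24 h compound treatment of genome-edited SNCA-luciferase HEK-293 cells, live-cell protease substrate GF-AFC read by fluorescence after 30 min; activity scaled between DMSO (0%) and medium-only (-100%), curves Hill-fitted.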
hNpr1 antagonist: human Npr1 receptor antagonism. P16066. 76,000 compounds, 1.6% hits. Potency, µM (series often up to 46.3 µM), hits mostly inhibitors. HEK293 hNpr1 GloSensor cGMP, ANP-stimulated luminescence; calls by dose curve; further: nearly all actives have a fitted effect of over 60% in size
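HEK293 cells stably expressing human Npr1 and cGMP GloSensor pGS-40F, loaded 2 h with 2% GloSensor reagent, given compound 30 min at room temperature. Luminescence read before and 20 min after 0.1 nM hNppA.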
SNCA expr inhib: inhibitors of alpha-synuclein (SNCA) gene expression; HEK-293 SNCA-luciferase knock-in, luminescence, 24 h; Potency, µM (series often up to 57.2 µM), actives largely listed as inhibitors; 140,000 compounds, 0.17% hits; AID 1671194; further: nearly all actives have a fitted effect of over 45% in size
Numbers stand for hits; . = inactive; ? = inconclusive; / = not tested or not shown; ! = not confirmed by another sample; [ ] = dose if it differs, or a comment. Unless noted, the call rests on the fitted dose curve; in most records, active means well fitted curve in the direction sought with a large enough effect; inconclusive means small, poorly fitted or top-dose-only effect, or another doubt; inactive means no such curve, though single readings can be large; an effect the other way counts as inactive or inconclusive.

SMILES	HEK cytotox	Luciferase inh	NIH3T3 tox	HEK293 viab	hNpr1 antagonist	SNCA expr inhib
COc1ccc(-c2ccc3ncc(Nc4cccnc4OC)n3n2)cc1OC	14.1µM	.	.	.	.	.
O=C(NC1CC1)c1nc(-c2ccc(F)cc2)c2ccccn12	89.1µM!	.	?	.	.	.
COc1ccc(-c2cn3c(n2)CO[C@@H](CNC(=O)C2CCCC2)C3)cc1	.	28µM	.	.	.	.
O=[S+]([O-])(c1ccccc1)N1CCNc2cnc(Nc3cccc(F)c3)nc2C1	89.1µM	.	?	?	?	.
C#CCNC(=O)c1cc(-c2ccc(C(F)(F)F)cc2)nc2c1cnn2C	25.1µM	/	?	/	/	/
CC(C)c1nc2cc(C(=O)N3CCCC(c4ccccc4)C3)ccc2o1 (stereo unspecified)	?	.	?	.	.	.
O=C(c1ccc(Cl)cc1)N1CCOCC2(CN(Cc3ccccc3)C2)C1	.	.	3.16µM	.	.	.
O=[S+]([O-])(Nc1ccccc1)c1ccc2c(c1)OCCN(Cc1ccc(F)cc1)C2	71µM	.	50µM	.	?	?
CN(C)c1ccc(C(=O)N2CCC(n3cc(-c4nc(-c5ccccc5)no4)nn3)C2)cc1 (stereo unspecified)	45µM	?	?	.	.	.
O=c1c(-c2ccc(O)cc2)coc2cc(OC3O[C@H](CO)[C@H](O)[C@H](O)[C@H]3O)cc(O)c12 (stereo partly specified)	/	/	/	.	/	5.4µM
CC(C)CN1CCN(C(=O)C2CCCN(S(=O)(=O)c3cn(C)cn3)CCC(=O)NCC2)CC1 (stereo unspecified)	.	.	.	.	.	.
Cc1cc(N2CCN(CC3CCCCC3)C(CCO)C2)nc(N)n1 (stereo unspecified)	?	.	.	.	.	.
O=C(c1cccc(Cl)c1)N1CCC2(CC1)N=C(c1ccc(Br)cc1)NO2	?	.	.	.	.	.
O=C(C1CC1)N1CCCC(c2nn(-c3ccc(Cl)cc3)c(=O)[nH]2)C1 (stereo unspecified)	.	.	.	.	.	?
COc1cncc(Nc2cnc3ccc(-c4ccc(OC)c(OC)c4)nn23)c1	63.1µM	.	20µM	.	.	.
Cc1cccc(-c2nc3ccc(C(=O)NCc4ccccc4)cc3o2)n1	?	/	?	.	/	.
COc1ccccc1C(=O)N1CC(CNc2cccnc2)C2(C1)CN(c1ccccc1)C2 (stereo unspecified)	?	.	?	.	.	.
O=C1CO[C@H]2CCN(Cc3ccc4c(c3)CCO4)CC[C@@H]2N1Cc1ccc(O)cc1	?	.	.	.	.	.
CCn1c(CO)nnc1C1CC(NC(=O)c2nnc3nc(C)ccn23)C1 (stereo unspecified)	.	.	.	.	.	.
COc1cccc(N2C(=O)NC(=NC3CCCC3)C23CCCN(Cc2ccsc2)C3)c1 (stereo unspecified)	?	/	?	.	/	.
C=C1CC/C=C(/CO)C(=O)C[C@@H]2[C@@H]1C[C@@]2(C)COC(C)=O	/	/	/	.	/	/
Cc1ccc(Cn2cc(-c3ccncc3)cc2C(=O)NCc2ccc(N(C)C)cc2)cc1	45µM	.	?	.	.	.
CCN(CCOC)Cc1cn(-c2ccc(F)cc2F)nc1-c1ccccc1C	?	.	.	.	.	.
O=C(CC1=CCCCC1)N1CCC(C2CCNC2)CC1 (stereo unspecified)	?	.	?	.[12.5 µM]	.	.
O=C(C1CCCC1)N1CCC2(CC1)CC(c1cccc(C(F)(F)F)c1)=NO2	45µM	/	?	/	/	/
SMILES	HEK cytotox	Luciferase inh	NIH3T3 tox	HEK293 viab	hNpr1 antagonist	SNCA expr inhib
O=C(NCCn1ccn2nc(-c3ccc(F)cc3)cc2c1=O)c1c(F)cccc1Cl	32µM	.	?	.	.	.
CC(C)Sc1ncc(Cl)c(C(=O)Nc2nnc(C(C)C)s2)n1	/	/	/	.	/	.
O=C(Nc1ccc2c(c1)OCCO2)N1CCc2nn(CC3CC3)c(=O)n2CC1	.	/	.	.	/	.
COc1ccc2[nH]cc(CCNC(=O)C3Cn4cccc4C(=O)N3Cc3cccnc3)c2c1 (stereo unspecified)	89µM	.	?	.	.	.
CCS[C@H]1CCN2C(=O)c3cc(-c4ccccc4)ccc3NC(=O)[C@H]12	?	.	.	.	.	?
c1ccc(-c2ccc(CNCc3cccs3)o2)cc1	?	35µM	.	.	.	.

High-throughput results from PubChem.
